Source: PubChem BioAssay (several laboratories)
Most compounds without a hit are left out; they make up all but 2.4% or so of the library.
Mcl-1 Bim block: disrupts Bim peptide binding to human Mcl-1; Bead-based flow cytometry, Bim peptide-Mcl-1 binding; inhibition, % at 10 µM; Q07820; hit rate 0.1% among 190,000; in the data active = inhibition above about 40%;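 note: 0% = no compound tracer wells and 100% = peptide blocker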
Target sequence (Q07820 whole entry, looked up): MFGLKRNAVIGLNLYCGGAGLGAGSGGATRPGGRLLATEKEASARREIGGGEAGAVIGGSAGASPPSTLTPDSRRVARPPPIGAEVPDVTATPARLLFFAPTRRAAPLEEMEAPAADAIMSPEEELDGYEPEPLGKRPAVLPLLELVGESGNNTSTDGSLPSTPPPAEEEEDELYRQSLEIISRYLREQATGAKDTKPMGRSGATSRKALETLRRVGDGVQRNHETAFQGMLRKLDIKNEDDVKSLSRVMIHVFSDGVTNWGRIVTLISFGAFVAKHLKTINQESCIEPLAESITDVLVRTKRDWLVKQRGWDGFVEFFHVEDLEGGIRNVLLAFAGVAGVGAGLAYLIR
Mcl1 Bid PPI: Mcl-1/Bid interaction inhibition | Q07820 | TR-FRET Mcl-1/Bid-Dy647 peptide binding, 1536-well | inhibition, % at 21.7 µM | hit rate 0.97% among 220,000 | AID 1021;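 active = compounds that cut the binding signal by more than half at the single screening dose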;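 note: His-tagged Mcl-1 with europium anti-His antibody binding Bid BH3 peptide; 0% = Mcl-1 plus peptide wells and 100% = peptide-only wells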
MCL1 BIM primary: MCL1-BIM-BH3 interaction inhibition (human). Q07820. GST-MCL1 / FITC-Bim-BH3 fluorescence polarization. inhibition, % at 10.9 µM. hit rate 0.68% among 320,000;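 active = inhibition above the mean inhibition of all tested compounds plus 3 SD, set per campaign, cut at about 40% in these data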;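 note: 0% = DMSO wells and 100% = unlabeled Bim-BH3 peptide control; higher means more loss of mP so more displacement of Bim peptide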
zVAD death inh: blocks zVAD induced death of L929 cells; AID 1377; hit rate 0.38% among 220,000; L929 zVAD necroptosis rescue, ATP luminescence, 24 h; with zVAD 60 µM; viability rescue, % at 10 µM;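 active = activation, scaled between plate controls, above about 75%, limit read from the data; inactive = activation under that limit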;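 note: 0% = zVAD with DMSO and 100% = DMSO alone without zVAD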
TNF death inh: TNF-alpha cell death inhibition in Jurkat FADD-/- cells. activation (protection from cell death), % at 10 µM. AID 463075. Jurkat FADD-/- TNF necroptosis rescue, ATP luminescence, 24 h; 0 = TNF only, 100 = no-TNF cells. hit rate 0.068% among 220,000;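 active = activation, meaning protection from cell death, of at least 50% relative to plate controls; inactive = activation below 50%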;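 note: necroptosis triggered by 40 ng/mL TNF-alpha added together with compound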
Mcl1 Noxa PPI: disrupts binding of human Mcl-1 to Noxa peptide; Q07820; TR-FRET Mcl-1/Noxa peptide binding, 2 h; inhibition, % at 21.7 µM; hit rate 1.5% among 220,000; AID 1022;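 active = compounds that cut the protein-peptide binding signal by more than 50% relative to plate controls in a single-dose test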;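 note: His-tagged Mcl-1 with rhodamine Noxa BH3 peptide and terbium anti-His antibody; 0% = Mcl-1 plus Noxa peptide wells and 100% = peptide-only wells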
An asterisk follows results filed as active; . = not tested or not shown.

SMILES | Mcl-1 Bim block | Mcl1 Bid PPI | MCL1 BIM primary | zVAD death inh | TNF death inh | Mcl1 Noxa PPI
COc1ccc(C2=Nc3cccc4cccc(c34)N2)cc1 | 4 | -72 | 11 | 1 | -18 | 35
OCCN1CCN(C(c2cccs2)c2ccc3cccnc3c2O)CC1 (stereo not drawn) | 4 | 82* | . | 1 | -16 | 95*
CCCC(c1nnnn1CS(=O)(=O)c1ccc(C)cc1)N1CCC(C(N)=O)CC1 (stereo not drawn) | . | . | 5 | . | . | .
Cc1ccc(NC(=O)CN2C(=O)N/C(=C/c3cc(C)n(-c4ccc(C(=O)O)cc4)c3C)C2=O)cc1 | 1 | -123 | . | 1 | 1 | 76*
COC(=O)c1c(NC(=O)COC(=O)c2ccc(NC(=O)CC#N)cc2)sc2c1CCCCC2 | 0 | 19 | -18 | 0 | 0 | 67*
CCOc1cc(/C=C2\C(=O)N(c3nc(-c4ccc(Br)cc4)cs3)N=C2c2ccccc2)ccc1O | -3 | 81* | 7 | 0 | -4 | 94*
O=C(/C=C/c1ccc(-c2ccccc2[N+](=O)[O-])o1)c1ccco1 | 2 | -58 | 32 | 0 | -5 | 66*
O=[N+]([O-])c1cc([N+](=O)[O-])c2cccnc2c1Oc1ccccc1O | 0 | -59 | 18 | 2 | -8 | 92*
CC(=O)N1CC=C2C(C#N)=C(N)C(C#N)(C#N)C(CCc3ccccc3)C2C1 (stereo not drawn) | -1 | -51 | 2 | 0 | -3 | -9
CC1CCCN(C(=O)CN(c2ccccc2)S(=O)(=O)c2ccc(F)cc2)C1 (stereo not drawn) | . | . | 3 | . | . | .
CCOC(=O)c1nnn(-c2nonc2N)c1CSc1ccc(C)cc1 | -2 | 8 | 8 | 1 | -1 | -9
COc1ccc2nc(C)cc(SCC(=O)N/N=C/c3ccccc3)c2c1 | -4 | 8 | 2 | 1 | 4 | -14
O=C(O)c1cnc2ccccc2n1 | 0 | -21 | 7 | 1 | 1 | 10
O=C(CSc1nc(-c2ccccc2)nc2c1Cc1ccccc1O2)Nc1ccc(C(=O)O)cc1 | -1 | 88* | . | 3 | 1 | 27
COc1ccc2nc(C)cc(SCC(=O)Nc3c(C)cccc3C)c2c1 | -2 | 68* | -4 | 2 | 3 | -7
CCN1C(=O)C(C)S/C1=N\S(=O)(=O)c1ccc(F)cc1 (stereo not drawn) | -1 | 1 | 8 | 0 | 0 | 75*
O=C(O)CSc1cc(NS(=O)(=O)c2ccc(Cl)cc2)c2ccccc2c1O | . | . | 38 | . | . | .
Cc1ccccc1CNC(=O)Nc1cccs1 | 0 | -24 | 17 | 0 | 1 | 52*
CCCCC(=O)Oc1c(S(=O)(=O)c2ccc(C)cc2)c(C)nn1C(C)(C)C | . | . | -6 | . | . | .
CCc1cccc(C)c1Nc1nc2ccccc2n2cnnc12 | . | . | 4 | . | . | .
Cc1ccc2ccc(C(Nc3ccccn3)c3ccccc3)c(O)c2n1 (stereo not drawn) | -2 | -35 | 8 | -1 | -2 | 7
CC1(C)CN(C(=S)Nc2ccc(F)cc2F)C1=O | . | . | -3 | . | . | .
O=C(Nc1ccc(F)cc1)Nc1ccccc1F | -2 | -6 | 9 | 1 | 0 | 17
CCOC(=O)C1=C(C)N(c2ccc(C)cc2)C(=O)/C1=C\c1cccs1 | 0 | -45 | 0 | 0 | -6 | 52*
CC(=O)C1=C(c2ccccc2)NC(=O)NC1c1ccc2c(c1)OCO2 (stereo not drawn) | . | . | 6 | . | . | .
SMILES | Mcl-1 Bim block | Mcl1 Bid PPI | MCL1 BIM primary | zVAD death inh | TNF death inh | Mcl1 Noxa PPI
COc1nc(-c2ccccc2)cc(-c2ccc3c(c2)OCO3)c1C#N | . | 56* | 9 | -1 | -10 | 15
COc1c(O)c(=O)n2c3ccccc3c3ccnc1c32 | . | . | 9 | . | . | .
O=C(Nc1ccc(N2CCCC2)cc1)c1ccc2ccccc2c1 | 11 | -34 | 4 | 3 | 1 | 74*
CCOC(=O)N1CCN(C(=O)CSc2ccc3nnc(CCNC(=O)c4ccc(OC)cc4)n3n2)CC1 | -2 | 89* | 4 | 0 | -1 | 2
C=CCN1C(=O)C(C)S/C1=N\S(=O)(=O)c1ccc(Cl)cc1 (stereo not drawn) | -5 | -10 | 0 | 0 | 1 | 8
Cc1ccc(S(=O)(=O)N2CCOCC2)cc1NC(=O)CN1CCN(C)CC1 | . | . | 4 | . | . | .
O=C(NCCOc1ccccc1)C1CCC(=O)N(CCCN2CCCC2=O)C1 (stereo not drawn) | . | . | 5 | . | . | .
CN(CC(=O)Nc1ccccc1Cl)C(=O)c1cccc(-n2cccc2)c1 | . | . | 1 | . | . | .
Cc1ccc(S(=O)(=O)CCC(=O)OCc2ccc(Cl)c(Cl)c2)cc1 | 0 | 55* | -6 | 1 | 4 | 11
